Measured values published in PubChem BioAssay AID488896 (Broad Institute, 2010).
Hit rate of the full screen: of about 320,000 compounds, about 3,100 (0.97%) were called active. The entries come from a sample that favours actives as a whole. A number with no mark means an inactive call.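 The calls were made as follows: active = mean replicate inhibition of at least 70% and a set share of replicates each scoring 70 or more; inconclusive = meets just one of the two criteria; inactive = fails both criteria.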

What follows are compounds tested against Scavenger receptor class B member 1 (Mus musculus) (UniProt Q61009) (assay: inhibitors of SR-BI mediated HDL lipid uptake, primary screen, ldlA[mSR-BI] cells, fluorescence, single point (AID 488896;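 also: 0% = median of neutral control wells and 100% = median of positive control wells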)). Conditions: ldlA[mSR-BI] CHO cells, DiI-HDL uptake fluorescence, 3 h; at 12.5 µM; active compounds read high.
Chain of Scavenger receptor class B member 1 (Mus musculus) (Q61009 whole entry, looked up): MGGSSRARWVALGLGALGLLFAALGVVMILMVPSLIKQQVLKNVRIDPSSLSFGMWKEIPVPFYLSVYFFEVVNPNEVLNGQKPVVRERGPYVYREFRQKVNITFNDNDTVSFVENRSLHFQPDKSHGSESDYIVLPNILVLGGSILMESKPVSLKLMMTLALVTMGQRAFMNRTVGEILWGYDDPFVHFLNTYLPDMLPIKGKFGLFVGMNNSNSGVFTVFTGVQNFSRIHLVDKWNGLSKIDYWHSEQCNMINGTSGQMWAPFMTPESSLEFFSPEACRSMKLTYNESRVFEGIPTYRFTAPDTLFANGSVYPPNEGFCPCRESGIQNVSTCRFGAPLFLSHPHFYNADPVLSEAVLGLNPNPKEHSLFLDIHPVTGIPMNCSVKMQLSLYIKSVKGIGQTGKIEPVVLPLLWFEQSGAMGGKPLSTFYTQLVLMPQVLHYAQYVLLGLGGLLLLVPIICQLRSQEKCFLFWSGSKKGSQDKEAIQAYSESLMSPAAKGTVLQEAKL

Row | Structure (SMILES) | inhibition
1 | COc1ccc(C(=O)Nc2nc(-c3ccc(OC)cc3)c(-c3ccc([N+](=O)[O-])cc3)s2)cc1 | 32.2%
2 | COc1ccc(CNC2CCCCC2)cc1 | -32.1%
3 | CC/C(=C(/c1ccccc1)c1ccc(OCC[N+](C)(C)C)cc1)c1ccccc1 | -44.1%
4 | CCN(CC(=O)Nc1c(F)cccc1F)C(=O)Cc1cccs1 | 9.34%
5 | CCOC(=O)CCC(NC(=O)c1ccc(CNc2nc3cc(C(F)(F)F)ccc3nc2C(=O)OCC)cc1)C(=O)OCC (stereo unspecified) | 43.7%
6 | COCCN(C(=O)C(C)N1C(=O)c2ccccc2C1=O)c1c(N)n(CC(C)C)c(=O)[nH]c1=O (stereo unspecified) | -16.4%
7 | NC(=O)c1ccc(N2CCCC2)nc1 | -0.443%
8 | CS(=O)(=O)c1ccc2nc(NC(=O)C3C4C=CC(C4)C3C(=O)O)sc2c1 (stereo unspecified) | 5.33%
9 | COc1ccc(C(=O)Nc2ccc3nc(N4CCCCC4)cc(C)c3c2)cc1OC | 44.3%
10 | CCC(C(=O)OCC(=O)Nc1ccccc1-c1ccccc1)c1ccccc1 (stereo unspecified) | -4.74%
11 | CCC(C)C1(C2CCCC2)NC(=O)NC1=O (stereo unspecified) | -1.25%
12 | COc1ccc(OCC(=O)Nc2ccc(N3CCC(C)CC3)cc2)cc1 | 65.5%
13 | O=C1c2ccccc2C(=O)C1C(=O)C1CC1 | -19.4%
14 | C#CCOCCOCCOCCNc1nc(N2CCN(C(=O)Cn3cc(CCO)nn3)CC2)nc(N2CCN(C(=O)Cn3cc(CCCN=C(N)N)nn3)CC2)n1 | -17.5%
15 | CCc1c(Nc2ccccc2Cl)nc(N)[nH]c1=O | -15.3%
16 | COc1cccc(/C=N/Nc2ccc(S(=O)(=O)Nc3ccccc3C(=O)O)cc2[N+](=O)[O-])c1O | -4.5%
17 | COc1cccc(N(CC(=O)NC2CCCC2)C(=O)CCCC(=O)Nc2ccccn2)c1 | 21.1%
18 | O=C(O)c1ccccc1-c1ccccc1C(=O)Nc1nccs1 | -17.5%
19 | NC(=O)C1(N2CCCCC2)CCN(C(=S)Nc2ccc(Cl)cc2)CC1 | -24.6%
20 | O=C(Nc1ccc(N2CCOCC2)cc1)c1cccc(S(=O)(=O)N2CCOCC2)c1 | 65.7%
21 | Cc1nc(NC(=O)CN(C)S(=O)(=O)c2ccc(Cl)cc2)sc1C | 2.99%
22 | Oc1ccc(-c2nc3ccccc3nc2-c2ccc(O)cc2O)c(O)c1 | 26%
23 | Cc1cc(N2CCCC2)ccc1NC(=O)COc1ccc(Cl)cc1 | 75.9% (active)
24 | Cc1ccc(C)c(NC(=O)CN(C)C(=O)COc2ccc3ccccc3c2)c1 | 2.83%

Row | Structure (SMILES) | inhibition
25 | C(=N\N1CCN(c2ccccn2)CC1)/C1=C(N2CCOCC2)C(=C/c2ccccc2)/CC1 | 95.8% (active)
26 | O=C(O)C(c1cccs1)C1(O)CCCCC1 (stereo unspecified) | -15.2%
27 | O=S1(=O)CSCS(=O)(=O)C1 | -19.5%
28 | O=C(N/N=C/c1ccccc1O)C1CCCC1 | 4.81%
29 | Cc1c[n+]([O-])ccc1[N+](=O)[O-] | 4.11%
30 | COC(=O)c1c(NC(C)=O)sc(C(=O)Nc2ccccc2OC)c1C | 71.5% (active)
31 | COc1ccc(Nc2ncc(F)c(N3CCOCC3)n2)cc1 | 22.2%
32 | O=C(O)C1C2C=CC(O2)C1C(=O)Nc1ccccn1 (stereo unspecified) | -12.6%
33 | O=C(Nc1cccc(Br)c1)C1CC(=O)N(C2CCCC2)C1 (stereo unspecified) | -9.43%
34 | O=C1c2ccccc2C(=O)N1CCCCCCN1C(=O)c2ccccc2C1=O | 7.39%
35 | O=C(Nc1ccccc1C(=O)O)c1cc(S(=O)(=O)N2CCCCC2)cs1 | -2.98%
36 | CN(C(=O)c1cccc(NC(=O)Cc2ccc(NC(=O)C3CCN(C(=O)C4CCCCC4)CC3)cc2)c1)C1CCC1 | 28.2%
37 | Cc1ccc(NC(=O)c2ccc(S(=O)(=O)NCC3CCCO3)cc2)cc1C (stereo unspecified) | 51.6%
38 | Cc1c(NC(=O)c2cc(-c3ccc(Cl)s3)nc3ccccc23)c(=O)n(-c2ccccc2)n1C | 95.8% (active)
39 | COc1ccc(C(=O)NCCCN2CCOCC2)cc1Br | -15.8%
40 | COc1ccc(-c2nc3c(s2)CCc2onc(-c4ccc(OC)cc4)c2-3)cc1 | 75.1% (active)
41 | COc1ccc(/C=C2/CCCc3ccccc3C2=O)cc1 | 12.7%
42 | CCOc1ccc(-c2nnn(CC(=O)N3CCN(c4ccc(F)cc4)CC3)n2)cc1OCC | 48.2%
43 | COc1cc(OC)cc(-c2nnc(N(C)C(=O)c3ccncc3)s2)c1 | 45%
44 | O=C(Nc1ccc(S(=O)(=O)N2CCOCC2)cc1)C1CCN(S(=O)(=O)c2ccc(Cl)cc2)CC1 | -8.47%
45 | COc1ccc(NC(=O)c2cc(-c3cc(OC)c(OC)c(OC)c3)nc3ccccc23)c(OC)c1 | 78.3% (active)
46 | COC(=O)C1=CN(c2ccc(F)c(F)c2)C=C(C(=O)OC)C1c1ccc([N+](=O)[O-])cc1 | 71.8% (active)
47 | O=C(NN=C1CCC(=NNC(=O)c2cccnc2)CC1)c1cccnc1 | -14%
48 | COc1ccc(/C=N/NC(=O)c2cc(-c3cccc(C)c3)nc3ccccc23)cc1O | 66.3%

Row | Structure (SMILES) | inhibition
49 | CCC(=O)Nc1ccc(S(=O)(=O)NCC2CCCO2)cc1 (stereo unspecified) | 16.2%
50 | CCOC(=O)/C(C#N)=C/c1ccc(OCC(=O)Nc2ccccc2)c(OC)c1 | -11.4%
51 | O=C(O)C(CCc1ccccn1)c1ccccc1 (stereo unspecified) | 11.9%
52 | O=C(Nc1ccc(C(F)(F)F)cc1)c1cccc(-n2cnnn2)c1 | 9.16%
53 | CCn1c2ccccc2c2cc(NC(=O)COC(=O)c3ccccc3Br)ccc21 | -7.34%
54 | O=C(N/N=C/c1ccoc1)c1ccc(Cl)cc1Cl | -28.2%
55 | CN(CCc1ccccc1)C(=O)c1cccc(NC(=O)Cc2cccc(NC(=O)C3CCCN(C(=O)C4CCC4)C3)c2)c1 (stereo unspecified) | 26.9%
56 | COC(=O)c1ccc(NCc2cc(O)ccc2O)cc1 | -3.37%
57 | C=CCNC(=O)/C(=C\c1cccc([N+](=O)[O-])c1)NC(=O)c1ccccc1 | -15%
58 | COc1ccc2sc(-c3ccc(N(C)C)cc3)c(-c3ccc4cc[nH]c4c3)c2c1 | 85% (active)
59 | COc1cccc(C(=O)Nc2nnc(S(=O)(=O)N3CCCCC3)s2)c1 | -13.3%
60 | Nc1ccc2c(c1)C(O)c1ccc(Cl)cc1-2 (stereo unspecified) | -14.5%
61 | COc1ccc2sc(-c3ccc(S(C)(=O)=O)cc3)c(-c3ccc(C(N)=O)cc3)c2c1 | 54.1%
62 | COc1ccc(NC(=O)CCC(=O)Nc2cc(OC)c(NC(=O)c3ccco3)cc2OC)c(OC)c1 | 58.1%
63 | COc1ccc(/C=N/NC(=O)CNC(=O)c2ccc(S(=O)(=O)N3CCCC3)cc2)c(OC)c1 | 84.2% (active)
64 | Cc1cc([N+](=O)[O-])ccc1NS(=O)(=O)c1ccccc1 | -11.2%
65 | Cc1cccc(CC2(O)C(=O)Nc3ccccc32)n1 (stereo unspecified) | -13%
66 | C/C(=N/NC(=O)c1ccc(NC(=O)c2ccc(F)cc2)cc1)c1ccccc1 | 88.8% (active)
67 | COc1cc(C(=O)NCC2(c3ccccc3)CCCC2)ccc1OC(C)C | 3.63%
68 | Cc1nc2ccc(NC(=O)c3cccc(S(=O)(=O)N4CCOCC4)c3)cc2s1 | 72.3% (active)
69 | O=C(CCCCCCCC(=O)N1CCCCC1)N1CCCCC1 | -7.35%
70 | CCOc1ccc(N/C=C/C(=O)c2cc(OC)c(OC)c(OC)c2)cc1 | 78.7% (active)
71 | CCCCC(=O)N/N=C(\C)CC(=O)Nc1cc(Cl)ccc1OC | 27.7%
72 | COc1ccc(NS(=O)(=O)c2ccc(N3CCOCC3)c(NC(=O)/C=C/C(=O)O)c2)cc1 | -22.2%

Row | Structure (SMILES) | inhibition
73 | COc1ccc(C)cc1Nc1nc(-c2c(C)[nH]c3ccccc23)cs1 | 77.1% (active)
74 | O=C(NCC1CCCO1)c1cc2c([nH]c3ccccc32)c(-c2ccc(F)cc2)n1 (stereo unspecified) | 64.1%
75 | COc1ccc(CNC(=O)CN2C(=O)c3ccccc3S2(=O)=O)cc1 | -16.4%
76 | COc1cc(C(=O)N2CCN(S(=O)(=O)c3ccc(C(C)C)cc3)CC2)ccc1OCC(=O)N1CCOCC1 | -10.9%
77 | CCC1(C)COC(c2ccc(OC)c(OC)c2)OC1 (stereo unspecified) | -11.4%
78 | NC(CSC1(c2ccccc2)c2ccccc2-c2ccccc21)C(=O)O (stereo unspecified) | -5.45%
79 | CC(=O)c1cccc(-c2ccc(CN3C(CC(C)C)C(=O)N(Cc4cn(CC5CCCCC5)nn4)CCS3(=O)=O)cc2)c1 (stereo unspecified) | 48.8%
80 | CCN(CC)CCCC(C)n1c2nc(=O)[nH]c(=O)c-2nc2cc(Cl)ccc21 (stereo unspecified) | 9.9%
81 | COc1ccc(OC)c(Nc2nc(-c3ccc(O)c(O)c3)cs2)c1 | 108% (active)
82 | CCC(=O)Nc1nc(C)c(C(=O)Nc2cccc(Cl)c2)s1 | 49.6%
83 | O=C1/C(=C\c2ccc(O)cc2)CCC1CNc1ccc(Cl)cc1 (stereo unspecified) | 18.3%
84 | CCOc1cc(NC(=O)c2ccco2)c(OCC)cc1NC(=O)COc1ccccc1 | 80.9% (active)
85 | Cc1nc2ccc(N)nc2nc1C | 22.1%
86 | CN(CCNC(=O)c1cc2c(-c3ccccc3F)nn(C)c2s1)C1CCCCC1 | 42%
87 | CCOc1cc(N2CCOCC2)c(OCC)cc1NC(=O)c1cc(C)nc2ccccc12 | 20.8%
88 | COc1cccc(C(=O)Nc2cc3c(cc2Br)OCCCO3)c1 | 83.6% (active)
89 | COc1ccc(Br)cc1/C=N/NC(=O)c1cccc(S(=O)(=O)N2CCOCC2)c1 | 81.8% (active)
90 | Cc1cc(C)cc(NC(=O)NC2CCN(CC(=O)Nc3cccc(Cl)c3C)CC2)c1 | 74.4% (active)
91 | COC(=O)Cc1c(-c2[nH]c3ccccc3c2CC(=O)OC)[nH]c2ccccc12 | 37.9%
92 | COc1cccc(NC(=O)CN2CCN(CC(=O)Nc3ccccc3Cl)CC2)c1 | 19.8%
93 | O=c1[nH]c2c(c(=O)n1-c1ccccc1)CCO2 | 2.86%
94 | Cc1ccc(C(=O)Nc2ccc3c(c2)OCCO3)cc1S(=O)(=O)N1CCOCC1 | 50.5%
95 | Cc1ccc(S(=O)(=O)N2CCN(C(=O)COC(=O)/C=C/c3cccc(Cl)c3)CC2)c(C)c1 | -11.6%
96 | C/C(CC(=O)NC(C)c1ccccc1)=N\NC(N)=S (stereo unspecified) | 86.3% (active)
